# Measurements published in the supplement of paper PMC10105736.
# Values without a mark were called inactive.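 Rule for the calls: active = MAPPIT score above the 99th percentile of random reference set scores in the same batch; inactive = at or below it.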
# Columns and labels:
# Assay in all cases: MAPPIT interaction score (arbitrary units); higher = stronger binary interaction signal, active = hit call of the paper
# CG17224 = details: MAPPIT configuration: N-N; pair source set: Finley_Y2H
# CG17770 = details: pair source set: RRS
# CG17991 = details: MAPPIT configuration: N-C
# park = details: MAPPIT configuration: N-C; pair source set: screen_4
# CG17598 = details: MAPPIT configuration: N-N; pair source set: Lit-BM-16
# sina = details: MAPPIT configuration: N-N; pair source set: screen_2
# CG17162 = details: MAPPIT configuration: N-C; pair source set: screen_4
# CG1789 = details: MAPPIT configuration: N-N; pair source set: Finley_Y2H
# Mnt = details: pair source set: Lit-BM-16
# CG17217 = details: MAPPIT configuration: N-N; pair source set: Finley_Y2H
# PIG-T = details: MAPPIT configuration: N-N; pair source set: DPIM
# Prosalpha6T = details: pair source set: Lit-BM-16
# Prosbeta3 = details: MAPPIT configuration: N-C; pair source set: Lit-BM-16
# Rpt2 = details: pair source set: Lit-BM-16
# Rpt4 = details: pair source set: Lit-BM-16
# 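Note: HEK293T cells with Epo stimulation, STAT-responsive firefly luciferase reporter, fold induction versus unstimulated cells divided by the larger fold induction of two negative controls lacking either bait or prey.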
binder,measurement,setting,value
Ddc (protein) MSHIPISNTIPTKQTDGNGKANISPDKLDPKVSIDMEAPEFKDFAKTMVDFIAEYLENIRERRVLPEVKPGYLKPLIPDAAPEKPEKWQDVMQDIERVIMPGVTHWHSPKFHAYFPTANSYPAIVADMLSGAIACIGFTWIASPACTELEVVMMDWLGKMLELPAEFLACSGGKGGGVIQGTASESTLVALLGAKAKKLKEVKELHPEWDEHTILGKLVGYCSDQAHSSVERAGLLGGVKLRSVQSENHRMRGAALEKAIEQDVAEGLIPFYAVVTLGTTNSCAFDYLDECGPVGNKHNLWIHVDAAYAGSAFICPEYRHLMKGIESADSFNFNPHKWMLVNFDCSAMWLKDPSWVVNAFNVDPLYLKHDMQGSAPDYRHWQIPLGRRFRALKLWFVLRLYGVENLQAHIRRHCNFAKQFGDLCVADSRFELAAEINMGLVCFRLKGSNERNEALLKRINGRGHIHLVPAKIKDVYFLRMAICSRFTQSEDMEYSWKEVSAAADEMEQEQ,MAPPIT interaction score,CG17224,0.0861
Rtf1 (protein) MGKRRTQSLIDSNSSDSDSESETNLESDLMSLAKKRKKPQTAAKSSSRSDSDSDWANNKAGAPSSKKKKRQKPSRDSSSSESNWDDDSQDERQPARQSPAQTQQEHKPPEQASQPAQLSEQEEGEVSDSDSDKSKSNSSSSGSDSSSSSSSSDSEFDDGFDDDLMGDDEDRRRLNGLSEKERETEIYKRIEQREIMRTRWEIERKLKLARRGEKNQEKSKNKGERAKKKKEKREKKARKAREAQAPLPTQASTSTLLDVEPKPSNEVRSASPLSTPALNRDAASTSAAVASIMPDDAASSAGVSDYFDHKERSKERKKNVEANKTDDKRSNAMALLKAKREGKAKREEEEAKRMAEKDRDDDKEELDSVSGCKSAVKLKASEIYSDDSGSSDWDEEEKPAGKRSRSNSSKASSESEDEEKAPQRPVFITTREDLNKLRLSRYKMERFVNLPIFESTVLNCFVRISIGNNGQKPVYRVAEIVGVVETGKIYSLGTTRTNRGLRLKHGTQERVFRLEFISNQEFTENEFNKWNEVCQQSHVQMPTIDLIAIKQNDIKKALNYEFKDEDVDKIVEEKNRFRNRPTNYAMKKTCLMKERDAAMLRGDYDIAQDLGQQIDELENRASELDKRRSHTLNLISYINDRNRKKNVEDAEKAILEEARANKGLKISDPFTRRITQPRMGFKGAKKDEDDMQLAPLPPPPPGKKRPNEAGTSSASVRSTDSKDYSLYSLHDFDIDLDVPLPVNTNSVPKPASKPAETVSKRSLNLEDYKKKRGLI,MAPPIT interaction score,CG17770; MAPPIT configuration: N-C,0.216
same,MAPPIT interaction score,CG17770; MAPPIT configuration: N-N,-0.281
CG5532 (protein) MPVDWFGYVYAATVAAGGIMGYAKAGSIPSLGAGLAFGALLGYGAHLNSQDTPRPLLQLGTSLFLAGLMGARWNRSGKLMPAGMVCMLSVAALVKNLATYNRYLMPAGTKAP,MAPPIT interaction score,CG17991; pair source set: screen_4,0.124
same,MAPPIT interaction score,park,0.413
Rab2 (protein) MSYAYLFKYIIIGDTGVGKSCLLLQFTDKRFQPVHDLTIGVEFGARMITIDGKQIKLQIWDTAGQEAFRSITRSYYRGAAGALLVYDITRRETFNHLTTWLEDARQHSNSNMVIMLIGNKSDLDSRREVKKEEGEAFAREHGLVFMETSARTAANVEEAFINTAKEIYEKIQEGVFDINNEANGIKIGQQHSPTNPSLPGAGGAAGAANSGCC,MAPPIT interaction score,CG17598,1.18
ben (protein) MSSLPRRIIKETQRLMQEPVPGINAIPDENNARYFHVIVTGPNDSPFEGGVFKLELFLPEDYPMSAPKVRFITKIYHPNIDRLGRICLDVLKDKWSPALQIRTILLSIQALLSAPNPDDPLANDVAELWKVNEAEAIRNAREWTQKYAVED,MAPPIT interaction score,CG17991; pair source set: screen_3,0.127
same,MAPPIT interaction score,sina,0.428
TrxT (protein) MVYPVRNKDDLDQQLILAEDKLVVIDFYADWCGPCKIIAPKLDELAHEYSDRVVVLKVNVDENEDITVEYNVNSMPTFVFIKGGNVLELFVGCNSDKLAKLMEKHAGVYTDEAADVKAVHIDGECIVDLTAESSESDNDNNNVNEVSAHDENAVLEH,MAPPIT interaction score,CG17162,1.51
Max (protein) MSMSDDDRDIDIESDEDGDSDTGLGSSRHTNTANFTQAEKRAHHNALERRRRDHIKESFTNLREAVPTLKGEKASRAQILKKTTECIQTMRRKISENQKDIEEIKRQNNIIAKQIQALESSNGDQFSEFLSDEEVGSEEADDEDLDQDFSRRNKKMKTFHA,MAPPIT interaction score,CG1789,0.0947
same,MAPPIT interaction score,Mnt; MAPPIT configuration: N-C,4.14 (active)
same,MAPPIT interaction score,Mnt; MAPPIT configuration: N-N,5.94 (active)
Prosalpha2 (protein) MATERYSFSLTTFSPSGKLVQLEYALAAVSGGAPSVGIIASNGVVIATENKHKSPLYEQHSVHRVEMIYNHIGMVYSGMGPDYRLLVKQARKIAQTYYLTYKEPIPVSQLVQRVATLMQEYTQSGGVRPFGVSLLICGWDNDRPYLYQSDPSGAYFAWKATAMGKNAVNGKTFLEKRYSEDLELDDAVHTAILTLKEGFEGKMTADNIEIGICDQNGFQRLDPASIKDYLASIP,MAPPIT interaction score,CG17217,1.84
same,MAPPIT interaction score,PIG-T,0.383
same,MAPPIT interaction score,Prosalpha6T; MAPPIT configuration: N-C,2.29
same,MAPPIT interaction score,Prosalpha6T; MAPPIT configuration: N-N,-0.206
same,MAPPIT interaction score,Prosbeta3,1.69
same,MAPPIT interaction score,Rpt2; MAPPIT configuration: N-C,-1.15
same,MAPPIT interaction score,Rpt2; MAPPIT configuration: N-N,0.523
same,MAPPIT interaction score,Rpt4; MAPPIT configuration: N-C,0.723
same,MAPPIT interaction score,Rpt4; MAPPIT configuration: N-N,-0.155
